Among all 340,000 compounds or so, about 1,000 (0.29%) were called active. Cut-off read from the data, not from the text of the source: inconclusive = inhibition above about 29% without an active follow-up result; inactive = below that. These entries were drawn from the full list. Results with a measured potency or affinity are listed apart.
Biological target: Genome polyprotein (Dengue virus type 2 (strain 16681-PDK53)) (UniProt P29991)
Assay: flavivirus cap methylation enzyme inhibition – biochemical, confirmation dose response, primary screen (AID 588689)
Conditions: Dengue-2 NS5 methyltransferase capping enzyme assay, at 25 µM, stronger effect = higher value
[1] = measured here: pilot screen replicate inhibition

Genome polyprotein (Dengue virus type 2 (strain 16681-PDK53)), sequence (P29991 whole entry, looked up): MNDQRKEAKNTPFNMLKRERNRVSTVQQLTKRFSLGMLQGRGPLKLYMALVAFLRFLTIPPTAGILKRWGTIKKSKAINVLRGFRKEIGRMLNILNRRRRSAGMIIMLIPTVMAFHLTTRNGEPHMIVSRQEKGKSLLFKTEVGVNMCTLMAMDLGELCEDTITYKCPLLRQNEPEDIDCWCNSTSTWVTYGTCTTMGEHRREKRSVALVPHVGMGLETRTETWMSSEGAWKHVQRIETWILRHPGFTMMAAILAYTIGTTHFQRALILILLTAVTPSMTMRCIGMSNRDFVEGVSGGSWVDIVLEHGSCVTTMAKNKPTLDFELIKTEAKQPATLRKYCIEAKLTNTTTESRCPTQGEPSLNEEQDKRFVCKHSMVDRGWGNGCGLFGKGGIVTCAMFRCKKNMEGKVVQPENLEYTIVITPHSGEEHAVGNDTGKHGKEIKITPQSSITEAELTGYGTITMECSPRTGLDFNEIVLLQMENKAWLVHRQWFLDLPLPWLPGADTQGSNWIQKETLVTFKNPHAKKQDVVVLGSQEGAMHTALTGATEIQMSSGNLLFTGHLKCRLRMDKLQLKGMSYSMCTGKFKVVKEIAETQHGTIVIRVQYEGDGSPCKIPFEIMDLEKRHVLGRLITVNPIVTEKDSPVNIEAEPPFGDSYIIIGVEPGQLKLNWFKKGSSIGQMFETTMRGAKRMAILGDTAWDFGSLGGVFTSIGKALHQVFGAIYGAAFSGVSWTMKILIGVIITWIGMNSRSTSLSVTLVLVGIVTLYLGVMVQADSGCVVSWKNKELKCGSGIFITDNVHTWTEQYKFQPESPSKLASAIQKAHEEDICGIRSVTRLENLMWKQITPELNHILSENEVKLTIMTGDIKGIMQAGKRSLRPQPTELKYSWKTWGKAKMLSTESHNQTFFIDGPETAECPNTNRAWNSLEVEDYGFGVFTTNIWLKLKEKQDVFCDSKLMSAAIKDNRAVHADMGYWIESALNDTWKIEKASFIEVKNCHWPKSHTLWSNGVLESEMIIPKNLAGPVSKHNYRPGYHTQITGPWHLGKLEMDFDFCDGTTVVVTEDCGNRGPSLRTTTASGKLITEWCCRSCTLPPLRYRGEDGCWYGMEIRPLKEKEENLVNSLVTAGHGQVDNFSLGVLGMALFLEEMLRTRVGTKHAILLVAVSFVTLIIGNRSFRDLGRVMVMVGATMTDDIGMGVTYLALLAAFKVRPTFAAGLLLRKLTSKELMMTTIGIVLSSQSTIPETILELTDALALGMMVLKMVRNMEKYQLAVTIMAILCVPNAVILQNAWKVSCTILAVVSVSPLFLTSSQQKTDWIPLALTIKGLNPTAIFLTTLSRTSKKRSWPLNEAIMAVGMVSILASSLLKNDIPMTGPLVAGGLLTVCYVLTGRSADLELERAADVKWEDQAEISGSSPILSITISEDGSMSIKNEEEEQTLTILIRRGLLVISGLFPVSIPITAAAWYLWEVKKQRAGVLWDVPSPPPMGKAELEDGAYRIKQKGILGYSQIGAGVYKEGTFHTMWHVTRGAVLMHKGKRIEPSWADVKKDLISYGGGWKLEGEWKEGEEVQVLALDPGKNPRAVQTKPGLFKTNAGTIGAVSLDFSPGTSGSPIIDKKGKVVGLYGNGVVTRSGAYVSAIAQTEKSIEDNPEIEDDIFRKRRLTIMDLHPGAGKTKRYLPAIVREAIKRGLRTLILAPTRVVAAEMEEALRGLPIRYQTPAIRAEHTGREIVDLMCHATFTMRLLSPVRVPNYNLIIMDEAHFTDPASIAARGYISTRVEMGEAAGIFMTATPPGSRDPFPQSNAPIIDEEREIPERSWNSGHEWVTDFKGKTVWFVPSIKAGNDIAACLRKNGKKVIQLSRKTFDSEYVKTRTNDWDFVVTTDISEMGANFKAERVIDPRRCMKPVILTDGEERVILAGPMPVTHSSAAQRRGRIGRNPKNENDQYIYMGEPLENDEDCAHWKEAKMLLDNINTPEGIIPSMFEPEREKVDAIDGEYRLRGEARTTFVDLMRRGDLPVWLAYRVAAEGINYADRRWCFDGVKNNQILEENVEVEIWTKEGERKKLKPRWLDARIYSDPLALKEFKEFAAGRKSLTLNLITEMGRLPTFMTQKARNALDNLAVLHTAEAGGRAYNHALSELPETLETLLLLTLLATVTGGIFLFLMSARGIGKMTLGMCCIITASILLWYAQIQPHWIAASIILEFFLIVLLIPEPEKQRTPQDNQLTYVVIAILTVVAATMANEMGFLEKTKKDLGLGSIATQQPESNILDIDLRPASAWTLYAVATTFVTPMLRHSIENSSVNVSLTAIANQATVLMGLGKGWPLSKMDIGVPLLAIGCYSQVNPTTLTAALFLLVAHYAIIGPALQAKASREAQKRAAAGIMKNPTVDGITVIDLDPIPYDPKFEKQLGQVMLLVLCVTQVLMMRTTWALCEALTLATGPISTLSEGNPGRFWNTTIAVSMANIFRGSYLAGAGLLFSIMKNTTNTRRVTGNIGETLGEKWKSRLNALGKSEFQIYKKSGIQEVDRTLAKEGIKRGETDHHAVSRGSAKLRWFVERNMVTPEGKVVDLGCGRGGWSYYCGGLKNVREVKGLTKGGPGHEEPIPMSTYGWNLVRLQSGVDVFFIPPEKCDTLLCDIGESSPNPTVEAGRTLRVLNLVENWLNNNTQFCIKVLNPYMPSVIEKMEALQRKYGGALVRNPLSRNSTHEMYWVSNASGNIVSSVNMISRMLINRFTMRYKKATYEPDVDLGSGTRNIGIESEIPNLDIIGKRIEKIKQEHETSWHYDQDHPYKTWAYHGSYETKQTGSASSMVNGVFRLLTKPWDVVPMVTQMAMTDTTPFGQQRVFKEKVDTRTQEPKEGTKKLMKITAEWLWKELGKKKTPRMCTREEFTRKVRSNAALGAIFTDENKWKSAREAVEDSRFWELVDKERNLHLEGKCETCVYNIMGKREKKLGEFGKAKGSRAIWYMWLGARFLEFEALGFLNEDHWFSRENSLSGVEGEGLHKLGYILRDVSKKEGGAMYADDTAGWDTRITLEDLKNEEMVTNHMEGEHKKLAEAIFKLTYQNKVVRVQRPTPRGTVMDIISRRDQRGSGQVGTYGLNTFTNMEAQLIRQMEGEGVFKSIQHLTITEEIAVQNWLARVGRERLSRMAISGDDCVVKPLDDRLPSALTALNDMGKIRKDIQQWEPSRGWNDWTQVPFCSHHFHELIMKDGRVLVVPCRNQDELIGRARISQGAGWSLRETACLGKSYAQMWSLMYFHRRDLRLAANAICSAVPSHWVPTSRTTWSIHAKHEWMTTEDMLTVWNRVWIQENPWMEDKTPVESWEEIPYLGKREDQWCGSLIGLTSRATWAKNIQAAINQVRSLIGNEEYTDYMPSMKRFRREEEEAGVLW

SMILES	inhibition	inhibition [1] [%]
CCN(CC)S(=O)(=O)c1ccc(N/N=C/c2ccccc2OCC(=O)O)c([N+](=O)[O-])c1	13.7% (inactive)	–
O=C(O)COc1ccccc1/C=N/NC(=O)c1cc(-c2ccccc2)nc2ccccc12	7.47% (inactive)	–
O=C(O)COc1ccccc1C=NNc1ccc([N+](=O)[O-])cc1S(=O)(=O)Nc1ccc(Cl)cc1	35% (inactive)	–
Cc1ccc(NS(=O)(=O)c2ccc(N/N=C/c3ccncc3)c([N+](=O)[O-])c2)c(C)c1	2.21% (inactive)	–
O=C(O)COc1ccccc1/C=N/NC(=O)c1cc(-c2ccc(F)cc2)nc2ccccc12	1.48% (inactive)	–
O=C(O)COc1ccccc1/C=N/Nc1ccc(S(=O)(=O)N2CCOCC2)cc1[N+](=O)[O-]	6.86% (inactive)	–
COc1ccccc1NS(=O)(=O)c1cccc(C(=O)N/N=C/c2ccccc2OCC(=O)O)c1	-8.38% (inactive)	–
COc1ccc(NS(=O)(=O)c2cc([N+](=O)[O-])ccc2NN=Cc2ccccc2OCC(=O)O)cc1	-8.26% (inactive)	–
CNC(=O)N(O)C1N(/N=C/c2ccc(C)cc2)C(=S)SC1(C)C (stereo not drawn)	-3.93% (inactive)	–
O=C(CCOc1ccccc1)NNC(=O)c1ccccc1	-4.63% (inactive)	–
Cc1ccc(C)c(C(=O)CCC(=O)Nc2cccnc2)c1	-3.23% (inactive)	–
CC1=C(C#N)C(=O)NC1(C)O (stereo not drawn)	5.14% (inactive)	–
COc1ccc(N(CC(=O)N2CCN(Cc3ccccc3)CC2)S(=O)(=O)c2ccccc2)cc1	-5.2% (inactive)	–
O=C(c1cccs1)N(Cc1ccco1)C1CCS(=O)(=O)C1 (stereo not drawn)	-4.01% (inactive)	–
O=C(Nc1ccccc1)c1ccccc1NC(=O)[C@H]1CCCC[C@H]1C(=O)O	-3.92% (inactive)	-1.53
CCC(C)Sc1cc(-c2nc3ccc(Cl)cn3c2NC2CCCCC2)ccc1OC (stereo not drawn)	-12.6% (inactive)	–
Cc1cc(OC(C)C(=O)NC2CCN(Cc3ccccc3)CC2)c2c(C)cc(=O)oc2c1 (stereo not drawn)	-2.72% (inactive)	–
CCCCOC(=O)C1=C(C)NC(=O)NC1c1ccc(OC)cc1 (stereo not drawn)	-0.39% (inactive)	–
Cn1cc(C(=O)Nc2ccc(F)c(F)c2)cn1	0% (inactive)	–
COCC(=O)Nc1ccc(N2CCCC2)c(S(=O)(=O)Nc2ccccc2OC)c1	-9.92% (inactive)	–
COc1ccc(N(CC(=O)NCCc2ccc(Cl)cc2)S(=O)(=O)c2c(C)[nH]c(=O)[nH]c2=O)cc1	-3.87% (inactive)	–
C=CC[C@@H](CC(=O)N[C@@H](CO)Cc1ccccc1)C(=O)NC[C@@H](OC(=O)[C@@H](CC=C)Cc1ccc(F)cc1)c1ccccc1	-8.18% (inactive)	–
CO/N=C(/C)CCS(=O)(=O)c1ccccc1	-0.73% (inactive)	–

SMILES	inhibition	inhibition [1] [%]
CC(C(=O)Nc1nncs1)N1C(=O)C2C3C=CC(C3)C2C1=O (stereo not drawn)	-5.41% (inactive)	–
CCN(CC(=O)NCc1cccs1)C(=O)CCC(=O)c1ccc(C)cc1	-8.12% (inactive)	–
NC(=O)C1CCN(C(=O)CN(C2CCCCC2)S(=O)(=O)c2ccc(F)cc2)CC1	-9.49% (inactive)	–
CCN(CC)S(=O)(=O)c1ccc2c(c1)N(CC(=O)N1CCC(C(N)=O)CC1)C(=O)CO2	-6.21% (inactive)	–
O=S(=O)(c1ccc2ccccc2c1)N1CCN(S(=O)(=O)c2c(F)cccc2F)CC1	1.65% (inactive)	–
CCOc1cc(Cl)c(NC(C)=O)cc1OCC	-5.19% (inactive)	–
COc1cc(O)c(NC(C)=O)c2nonc12	15% (inactive)	–
CC(C)(C)OC(=O)N1CCN(C(=O)c2[nH]cnc2C(=O)Nc2cccc(Cl)c2)CC1	-10.3% (inactive)	–
O=CN1CCN(C(=S)NC(=O)c2ccc(Cl)cc2)CC1	-3.86% (inactive)	–
C=CCN1C(=O)/C(=C\c2cccs2)C(C(=O)OC)=C1C	-4.71% (inactive)	–
CC(C)CN1C(=O)/C(=C/c2cccs2)NC1=S	4.84% (inactive)	–
O=C1NN(c2ccc(F)cc2)C(=O)/C1=C/c1cccs1	8.53% (inactive)	–
COC(=O)C1=C(C)NC(=O)/C1=C\c1cccs1	2.73% (inactive)	–
COc1ccc(NS(=O)(=O)c2cccc(C(=O)NCC3(N(C)C)CCCCC3)c2)cc1	-10.1% (inactive)	–
COCCNC(=O)c1ccc2c(=O)n(Cc3ccco3)c(SCC(=O)Nc3ccc(OC)cc3OC)nc2c1	-3.55% (inactive)	–
COc1ccccc1N1CCN(S(=O)(=O)c2ccc3nc(-c4ccccc4)[nH]c3c2)CC1	1.09% (inactive)	–
O=C(O)CSc1c2c(nc3cc(C(=O)Nc4cccc(C(F)(F)F)c4)ccc13)CCC2	2.95% (inactive)	–
O=c1c2c(nc3cc(-c4cccc(Cl)c4)[nH]n13)CCCC2	1.45% (inactive)	–
O=C(CSc1nc2c(c(=O)[nH]1)CCC2)Nc1cccc(Cl)c1	-8.06% (inactive)	–
O=C(NN=C1CCCC1)C(=O)Nc1cccc(C(F)(F)F)c1	-3.35% (inactive)	–
Cc1ccc(S(=O)(=O)/N=C(\Nc2cccc(C)c2)Nc2nc(C)cc(C)n2)cc1	-1.83% (inactive)	–
N#Cc1c(Nc2ccccc2)sc(C(=O)C2CC2)c1N	-8.93% (inactive)	–
CCN(CC)CCNC(C(=O)Nc1ccc([N+](=O)[O-])cc1Br)c1ccccc1 (stereo not drawn)	3.24% (inactive)	–

SMILES	inhibition	inhibition [1] [%]
COc1cc(C(=O)O)ccc1Cl	-1.59% (inactive)	–
Cc1cccc(N=Nc2cnc(N)s2)c1	0.79% (inactive)	–
CC(Oc1ccc2c(-c3ccccc3)cc(=O)oc2c1)C(=O)NCCCn1ccnc1 (stereo not drawn)	2.17% (inactive)	–
CC(C)NC1=C(Cl)C(=O)c2ccccc2C1=O	-0.68% (inactive)	–
CCC(=O)Nc1c(C)cc(C)cc1Cl	-1.67% (inactive)	–
CCC(=O)NC1=C(Nc2ccc(N)cc2)C(=O)c2ccccc2C1=O	7.83% (inactive)	–
CCCC(=O)Nc1ccccc1NC(=O)CCC	0% (inactive)	–
O=C(NCCc1ccccc1)c1nc(CS(=O)(=O)c2ccc(Cl)cc2)no1	-1.81% (inactive)	–
CCCCCC1CC(CC(=O)NC(=S)Nc2ccccc2Cl)C(=O)O1 (stereo not drawn)	-4.68% (inactive)	–
CN(C)S(=O)(=O)c1cccc2c1C(=O)c1ccccc1C2=O	-1.92% (inactive)	–
Nc1c(C(=O)O)ccc2c1C(=O)c1ccccc1C2=O	24.7% (inactive)	–
CC1(Cc2cn(CCC#N)c3ccccc23)OCCO1	6.35% (inactive)	–
CC1(C)CC(=O)C(C(c2cccc([N+](=O)[O-])c2)C2C(=O)CC(C)(C)CC2=O)C(=O)C1	0% (inactive)	–
C/[N+]([O-])=C\C1C(=O)CC(C)(C)CC1=O	-2.92% (inactive)	–
CCOC(=O)c1cc(CC)sc1/N=C/C1C(=O)CC(C)(C)CC1=O	-17.9% (inactive)	–
CC1(C)CC(=O)C(C(=O)Cc2ccccc2[N+](=O)[O-])C(=O)C1	-1.48% (inactive)	–
Cc1ccc2nc(SCn3nnc4ccccc4c3=O)[nH]c2c1	-4.53% (inactive)	–
COc1ccc(OCCCC(=O)ON=C(N)c2ccccc2Cl)cc1	1.1% (inactive)	–
CN(CCc1ccccc1)C(=O)c1ccc(NC(=O)Cc2ccc(NC(=O)C3CCCN(C(=O)C4CCC4)C3)cc2)cc1 (stereo not drawn)	0% (inactive)	0.92
COC(=O)c1ccc(NC(=O)CSc2nnc(COc3c(C)cccc3C)o2)cc1	-9.55% (inactive)	–
CC1CCC(O)(C(C(=O)O)c2ccccc2)CC1 (stereo not drawn)	-8.55% (inactive)	–
CC1CC(=O)c2cc(-c3ccccc3)oc2C1 (stereo not drawn)	5.14% (inactive)	–
COc1cc(NC(=O)CSc2ccc(-c3ccccn3)nn2)cc(OC)c1	0% (inactive)	–

SMILES	inhibition	inhibition [1] [%]
O=C(NNC1CC(=O)N(c2cccc(Cl)c2)C1=O)c1cccs1 (stereo not drawn)	3.87% (inactive)	–
O=C1CSC(=Nc2ccc(O)cc2)N1	-4.89% (inactive)	–
O=C1CSC(=Nc2ccc(O)cc2)N1c1ccc(O)cc1	-5.52% (inactive)	–
CN(C(=O)CC1C(=O)NCCN1Cc1ccccc1C(F)(F)F)C1CCOCC1 (stereo not drawn)	0.91% (inactive)	–
O=C(NCCCN1CCCC1)C1CCN(C(=O)c2cc3sccc3n2Cc2ccc(F)cc2)CC1	-2.07% (inactive)	–
CC(/C=C/c1ccco1)=N\NC(=O)COc1ccc(C)c(C)c1	-10.9% (inactive)	–
O=C(O)c1cccc(N/N=C(\N=Nc2ccccc2)c2ccccc2)c1	12.7% (inactive)	–
CC(=O)Nc1ccc(/C(N=Nc2ccccc2)=N/N=C(N)N)cc1	7.72% (inactive)	–
CCCCn1c(SCC2CCCO2)nc2cc(S(N)(=O)=O)ccc21 (stereo not drawn)	-11.1% (inactive)	–
CC1CCN(S(=O)(=O)c2ccc(C(=O)Nc3nnc(C4CC4)o3)cc2)CC1	-8.7% (inactive)	–
COc1cc(NC(=O)CN2CC(c3ccccc3)CC2=O)cc(OC)c1 (stereo not drawn)	0.73% (inactive)	–
CCn1cc(Br)c(C(=O)N2CCN(c3ccccc3)CC2)n1	-5.15% (inactive)	–
COc1ccc(C(C#N)=C2C=C(Cl)C(=NO)C=C2Cl)cc1	27.6% (inactive)	–
N#CC(=C1C=C(Br)C(=NO)C=C1Cl)c1cccc2ccccc12	24.1% (inactive)	–
Cc1cc(C)cc(NC(=O)CS(=O)(=O)c2cccc3nsnc23)c1	-0.79% (inactive)	–
Cc1ccc(NS(=O)(=O)Cc2ccccc2)cc1Cl	-1.36% (inactive)	–
CCC1CCCCN1S(=O)(=O)c1ccc2c(c1)CCN2C(C)=O (stereo not drawn)	-10.9% (inactive)	–
CC(=O)c1ccc(-n2c(=O)[nH]c(=O)c3c(N)c(C(=O)c4ccc(Cl)cc4)sc32)cc1	-6.85% (inactive)	–
CC(C)(C)OC(=O)C[C@@H]1C/C=C\C[C@@H](CC(=O)N(CCO)Cc2ccccc2)C(=O)N2CCC[C@H]2COC1=O	-2.31% (inactive)	-4.54
CC1=NN(c2ccc(C)cc2C)C(=O)C1C(c1ccccc1O)C1C(=O)N(c2ccc(C)cc2C)N=C1C (stereo not drawn)	15.6% (inactive)	–
CC1=NN(c2ccc(C)cc2C)C(=O)C1C(c1cccc(O)c1)C1C(=O)N(c2ccc(C)cc2C)N=C1C (stereo not drawn)	26.6% (inactive)	–

From PubChem BioAssay AID588689 (Southern Research Specialized Biocontainment Screening …, 2011)
